Data taken from PubChem BioAssay (NCATS).
Records with an inconclusive call do not appear. The source made the active and inactive calls. Calls follow the shape of the dose curve; as a rule, active = well fitted curve in the direction sought with a large enough effect; inconclusive = small, poorly fitted or top-dose-only effect, or another doubt; inactive = no such curve, though single readings can be large; an effect the other way counts as inactive or inconclusive.

Assays:
[1] = qHTS of pediatric cancer cell lines to identify multiple opportunities for drug repurposing: Confirmatory screen for NB1643 cells (AID 1347109); details: NB1643 neuroblastoma cell viability; series mostly up to 45.9 µM; also: nearly all actives have a fitted effect of over 45% in size
Procedure, shortened: (§1)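 Viability after 48 h compound treatment at 37C, 500-1,000 cells/well, read as ATP luminescence with CellTiter-Glo. Primary screens used 11-point (MIPE, 0.78 nM-46 µM) or 8-point (NPC, 0.59 nM-46 µM) final concentrations; follow-up screens used 11-point dilutions.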

[2] = qHTS of pediatric cancer cell lines to identify multiple opportunities for drug repurposing: Confirmatory screen for A673 cells (AID 1347110); details: A673 Ewing sarcoma cell viability; series mostly up to 45.9 µM; also: nearly all actives have a fitted effect of over 65% in size
Procedure, shortened: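 A673 cells at 500-1,000 cells/well were dosed 5 h after plating, in dilution series up to 46 uM final; primary runs used 8 or 11 points and confirmatory runs used 11 points. Viability was read by CellTiter-Glo luminescence after 48 h, against DMSO and 2.3 uM bortezomib controls.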

[3] = qHTS of pediatric cancer cell lines to identify multiple opportunities for drug repurposing: Confirmatory screen for SK-N-MC cells (AID 1347111); details: SK-N-MC cell viability; series mostly up to 45.9 µM;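 also: cells exposed to compound for 48 h before the readout; nearly all actives have a fitted effect of over 70% in size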
Procedure, shortened: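 SK-N-MC cells at 500-1,000 cells/well in growth media were pre-incubated 5 h, then exposed to compounds at 11-point dilutions for 48 h at 37 degrees C, 5% CO2. Viability was read as CellTiter-Glo luminescence.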

[4] = qHTS of pediatric cancer cell lines to identify multiple opportunities for drug repurposing: Confirmatory screen for BT-12 cells (AID 1347112); details: BT-12 rhabdoid tumor cells, viability; series mostly up to 45.9 µM; also: nearly all actives have a fitted effect of over 55% in size
Procedure, shortened: as §1

[5] = qHTS of pediatric cancer cell lines to identify multiple opportunities for drug repurposing: Confirmatory screen for LAN-5 cells (AID 1347113); details: LAN-5 neuroblastoma cell viability; series mostly up to 45.9 µM; also: nearly all actives have a fitted effect of over 65% in size
Procedure, shortened: as §1

[6] = qHTS of pediatric cancer cell lines to identify multiple opportunities for drug repurposing: Confirmatory screen for DAOY cells (AID 1347114); details: DAOY medulloblastoma cells viability, cytotoxicity qHTS; series mostly up to 45.9 µM; also: nearly all actives have a fitted effect of over 65% in size
Procedure, shortened: (§2)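 Viability measured as metabolically active cells via CellTiter-Glo luminescence following 48 hours of compound exposure, 11-point dilutions in confirmatory testing. 500-1,000 cells/well plated 5 hours before dosing; controls were DMSO and 2.3 µM bortezomib.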

[7] = qHTS of pediatric cancer cell lines to identify multiple opportunities for drug repurposing: Confirmatory screen for NB-EBc1 cells (AID 1347115); details: NB-EBc1 neuroblastoma cells, viability (cytotoxicity); series mostly up to 45.9 µM; also: nearly all actives have a fitted effect of over 45% in size
Procedure, shortened: as §1

[8] = qHTS of pediatric cancer cell lines to identify multiple opportunities for drug repurposing: Confirmatory screen for SJ-GBM2 cells (AID 1347116); details: SJ-GBM2 glioblastoma cells, viability; series mostly up to 45.9 µM; also: nearly all actives have a fitted effect of over 60% in size
Procedure, shortened: as §2

[9] = qHTS of pediatric cancer cell lines to identify multiple opportunities for drug repurposing: Primary screen for Rh41 cells (AID 1347108); details: Rh41 rhabdomyosarcoma viability, CellTiter-Glo luminescence, 48 h; series mostly up to 46 µM; also: nearly all actives have a fitted effect of over 70% in size
Procedure, shortened: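 Plated cells (500-1,000 per well, growth media) were allowed to settle for 5 hours, treated with compound dilutions for 48 hours, then lysed with CellTiter-Glo for 15 min at room temperature before luminescence reading.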
Potency is read from the fitted curve at half-maximal effect.

Structure (SMILES)	Potency [1]	Potency [2]	Potency [3]	Potency [4]	Potency [5]	Potency [6]	Potency [7]	Potency [8]	Potency [9]
CCNC(=O)Nc1ccc2ncc(Nc3ccc(C)cc3)nc2n1	inactive	inactive	inactive	inactive	inactive	inactive	–	–	–
CC(C)c1cc(-c2n[nH]c(=O)n2-c2ccc3c(ccn3C)c2)c(O)cc1O	–	18.5 µM (active)	inactive	–	inactive	–	inactive	inactive	–
Cn1c(=O)n(-c2ccc(C(C)(C)C#N)cc2)c2c3cc(-c4cnc5ccccc5c4)ccc3ncc21	–	2.61 µM (active)	2.33 µM (active)	–	2.08 µM (active)	–	–	3.29 µM (active)	0.132 µM (active)
CC(C)(C)c1cc(NC(=O)Nc2ccc(-c3cn4c(n3)sc3cc(OCCN5CCOCC5)ccc34)cc2)no1	16.5 µM (active)	0.585 µM (active)	10.4 µM (active)	26.1 µM (active)	23.3 µM (active)	–	–	16.5 µM (active)	–
CC1(C)O[C@@H]2C[C@@H]3[C@H]4C[C@@H](F)C5=CC(=O)C=C[C@]5(C)[C@@]4(F)[C@@H](O)C[C@]3(C)[C@]2(C(=O)CO)O1	–	0.0928 µM (active)	0.293 µM (active)	0.0737 µM (active)	–	–	11.7 µM (active)	–	–
CCC(=C(c1ccccc1)c1ccc(OCCN(C)C)cc1)c1ccccc1	–	–	23.3 µM (active)	–	–	–	inactive	inactive	–
CCCCc1nc2cc(C=CC(=O)NO)ccc2n1CCN(CC)CC	1.31 µM (active)	2.08 µM (active)	1.04 µM (active)	4.14 µM (active)	1.04 µM (active)	2.33 µM (active)	3.29 µM (active)	2.93 µM (active)	–
Cc1cc(Nc2ncnc3ccc(-c4ccc(CNCCS(C)(=O)=O)o4)cc23)ccc1Oc1ccn2ncnc2c1	–	–	20.8 µM (active)	inactive	20.8 µM (active)	–	–	0.0657 µM (active)	11.8 µM (active)
